# PubChem BioAssay (Tox21)
# Inconclusive results are not listed. A number with no mark means an inactive call. Activity calls are given as the source filed them. Calls follow the shape of the dose curve; as a rule, active = well fitted activation curve with a large enough effect in the repeat runs; inconclusive = weak or mixed curves; inactive = flat fitted curve, though single readings scatter. Where a SMILES comes first, the peptide text is derived from it. [ ]: non-standard residue; d: D form. pGlu = O=C1CC[C@@H](C(=O)O)N1
# Test: A CellTox Green Cytotoxicity Assay to monitor cytotoxicity in HepG2 cells - 32 hour (AID 1224883); also: nearly all actives have a fitted effect of over 50% in size
# Details: CellTox Green fluorescence; series mostly up to 76.8 µM; cytotoxicity increase: at the top concentration
# Description: National Center for Advancing Translational Sciences [NCATS]
# NIH Chemical Genomics Center [NCGC]
# U.S. Environmental Protection Agency [EPA]
# National Institutes of Environmental Health Sciences [NIEHS]
# National Toxicology Program [NTP]
# Cell-based models are critical for drug discovery. Determining the natural cytotoxic effects resulting from test compounds is an essential research activity. A CellTox Green Cytotoxicity Assay to monitor cytotoxicity in real time of continues cell culture during 40 hours of the compound treatment was used to screen Tox21 10K library compounds in HepG2 cells. CellTox Green Cytotoxicity Assay is a nonlytic, homogeneous, biofluorescent method to measure cytotoxicity in cell culture after experimental manipulation. The assay system uses a proprietary asymmetric cyanine dye that is excluded from viable cells but preferentially stains the dead cell's DNA. […] Viable cells produce no appreciable increases in fluorescence. Therefore, the fluorescence signal produced by the binding interaction with dead cell DNA is proportional to cytotoxicity.
# The mixture of HepG2 cell suspension and reagents were dispensed at 600cells/6 ul/well in 1536-well tissue culture treated black solid bottom plates using a Multidrop dispenser. After the assay plates were incubated at a 37 C/5% CO2 incubator for 5 hours, 23 nL of compounds dissolved in DMSO, positive and negative controls was transferred to the assay plate by a pintool work station. The plates were incubated at 37 C for 40 hours. The fluorescence intensity were measured at 0h, 8h, 16h, 24h, 32h and 40h time points using ViewLux plate reader during compound treatment.
# % is scaled to controls: 0 for no effect and ±100 for the full control effect; potency is read from the fitted curve at half-maximal effect.
SMILES,cytotoxicity increase,Potency
C=CCCCCCCCCC(=O)OCC,-3.37%,–
O=C(O)CCSCCC(=O)O,2.1%,–
O=C1c2ccccc2C(=O)c2cc(O)ccc21,-0.848%,–
Clc1cc(Cl)c(Cl)nc1Cl,29.4%,–
CO[C@@]1(NC(=O)CSC[C@@H](N)C(=O)O)C(=O)N2C(C(=O)O)=C(CSc3nnnn3C)CS[C@@H]21,-3.89% [at 35.3 µM],–
COC(=O)C1=C(C)NC(C)=C(C(=O)OC(C)C)C1c1cccc2nonc12 (stereo not given),-7.24% [at 35.3 µM],–
CC(=O)O[C@@]12CO[C@@H]1C[C@H](O)[C@@]1(C)C(=O)[C@H](O)C3=C(C)[C@@H](OC(=O)[C@H](O)[C@@H](NC(=O)OC(C)(C)C)c4ccccc4)C[C@@](O)([C@@H](OC(=O)c4ccccc4)[C@H]21)C3(C)C,–,6.7 nM (active)
C[N+](C)(C)CCCCCCCCCC[N+](C)(C)C,-13.4% [at 35.3 µM],–
NS(=O)(=O)Cc1noc2ccccc12,-4.81% [at 35.3 µM],–
CN1CCC(=C2c3ccccc3CCc3cccnc32)CC1,-1.24% [at 35.3 µM],–
CCNC(=O)[C@@H]1CCCN1C(=O)[C@H](CCCN=C(N)N)NC(=O)[C@H](CC(C)C)NC(=O)CNC(=O)[C@H](Cc1ccc(O)cc1)NC(=O)[C@H](CO)NC(=O)[C@H](Cc1c[nH]c2ccccc12)NC(=O)[C@H](Cc1cnc[nH]1)NC(=O)[C@@H]1CCC(=O)N1 ([pGlu]HWSYGLRP-NHEt),-11.7% [at 35.3 µM],–
NC(=O)NC1N=C([O][Al])NC1=O (stereo not given),-0.471% [at 35.3 µM],–
CCOc1ccc2nc(S(N)(=O)=O)sc2c1,-7.32% [at 35.3 µM],–
CN(C)CCN(C)CCN(C)C,2.09%,–
O=C(O)CNC(=O)c1ccccc1,-18.8% [at 35.3 µM],–
CCOC(=O)COc1cc(-n2ncc(C(F)(F)F)c(C)c2=O)c(F)cc1Cl,-10.4%,–
CC[N+](CC)(CC(=O)Nc1c(C)cccc1C)Cc1ccccc1 (tested in a mixture with another compound),0.54% [at 35.3 µM],–
NC(=O)N1c2ccccc2CC(=O)c2ccccc21,-13% [at 35.3 µM],–
CC(=O)N1C[C@H](O)C[C@H]1C(=O)O,-21.8% [at 35.3 µM],–
Cc1coc2ccccc2c1=O,-8.77% [at 35.3 µM],–

SMILES,cytotoxicity increase,Potency
CN(C)CCCN(C)CCCN(C)C,-18.1%,–
C=C[Si](OC(C)=O)(OC(C)=O)OC(C)=O,1.64%,–
Cc1onc(-c2c(Cl)cccc2Cl)c1C(=O)Cl,-3.05% [at 35.3 µM],–
CCN1C=CN(C)C1C (stereo not given),-5.17%,–
CCCCCCC#CC(=O)OC,15.1%,–
CC(=O)Nc1ccc(OCC(O)CNC(C)C)cc1 (stereo not given),-7.2% [at 35.3 µM],–
CC(=O)OCC(=O)[C@@]1(O)[C@H](C)C[C@H]2[C@@H]3CCC4=CC(=O)C=C[C@]4(C)[C@@]3(F)[C@@H](O)C[C@@]21C,-3.72% [at 35.3 µM],–
CC1=C(C/C=C(\C)CCC[C@H](C)CCC[C@H](C)CCCC(C)C)C(=O)c2ccccc2C1=O,5.63% [at 35.3 µM],–
C=C(C)C(=O)OCCOCCOCCOCCOC(=O)C(=C)C,-8.83%,–
CCOC(=O)C(=O)CCCCCCl,1.24% [at 35.3 µM],–
CCCCN1C=CN(C)C1,-19.6% [at 15.8 µM],–
NCCCC[C@H](N[C@@H](CCc1ccccc1)C(=O)O)C(=O)N1CCC[C@H]1C(=O)O,-0.445% [at 35.3 µM],–
CCCCOCCOC(=O)COc1cc(Cl)c(Cl)cc1Cl,-8.75%,–
CCN(C=O)CC,-0.741%,–
COc1c(N2CCNC(C)C2)c(F)cc2c(=O)c(C(=O)O)cn(C3CC3)c12 (stereo not given),-8.85% [at 35.3 µM],–
CC1=NN(c2cccc(S(=O)(=O)O)c2)C(=O)C1,2.26%,–
Nc1ccncc1N,-10.7% [at 35.3 µM],–
COc1ccc2cc1Oc1cc3c(cc1OC)CC[N+](C)(C)[C@H]3Cc1ccc(cc1)Oc1c(OC)c(OC)cc3c1[C@@H](C2)[N+](C)(C)CC3,1.16% [at 35.3 µM],–
OCCCCCO,-11.1%,–
CC(C#N)(CCC(=O)O)N=NC(C)(C#N)CCC(=O)O (stereo not given),4.21%,–
